PubChem BioAssay AID2283302 (EPA ToxCast)
Results filed as inconclusive are left out. Calls of active or inactive are those of the source. Rule for the calls: active = hit-call score of the fitted dose curve at least 0.9, where 1 is the maximum; inconclusive = response in the unintended direction; inactive = score below 0.9.

Target: rat Gamma-HydroxyButyrate Receptor (GHB), Tspan17 (gene 306771) (UniProt Q4V8E0)
Assay: NVS_GPCR_rGHB: NovaScreen (NVS) G Protein-Coupled Receptor Assay for rat Gamma-HydroxyButyrate Receptor (GHB)
Experimental: NVS_GPCR_rGHB is a biochemical, single-readout assay that uses extracted gene-proteins from Rat forebrain in a tissue-based cell-free assay. Measurements were taken 1 hour after chemical dosing in a 48-well plate.NVS_GPCR_rGHB is one of one assay component(s) measured or calculated from the NVS_GPCR_rGHB assay. It is designed to make measurements of radioligand binding, a form of binding reporter, as detected with scintillation counting signals by Filter-based radiodetection technology.Data from the assay component NVS_GPCR_rGHB was analyzed into 1 assay endpoint. This assay endpoint, NVS_GPCR_rGHB, was analyzed in the positive analysis fitting direction relative to DMSO as the negative control and baseline of activity. Using a type of binding reporter, loss-of-signal activity can be used to understand changes in the binding as they relate to the gene Tspan17. Furthermore, this assay endpoint can be referred to as a primary readout, because the performed assay has only produced 1 assay endpoint. To generalize the intended target to other relatable targets, this assay endpoint is annotated to the gpcr intended target family, where the subfamily is metabotropic glutamate receptor.
Binding assays used specific radioligands (tritiated, iodinated) with non-radioactive competitive displacement ligands in agonist or antagonist protocols (as indicated) and various reference compounds and inhibitors to titrate specific binding to receptors and transporters. Most enzyme assays (CYPs, kinases, phosphatases, proteases, HDACs) used recombinant protein and specific substrates (fluorescence mostly, some colorimetric and radioactive) and inhibitors, followed by a biochemical separation of substrate and product. All assays for the biochemical HTS were initially run in duplicate at a single concentration (10 uM for CYP450 assays and 25 uM for all others). Assay-chemical combinations meeting a pre-defined threshold (e.g., 30% inhibition and other criteria defined below) were then run in singleton concentration-response format with maximum concentration of 20 uM for CYPs and 50 uM for all others. Each assay was run with positive and negative controls, and concurrent controls on every plate. The follow-up (secondary) screen tested active chemical-pairs in concentration series, as well as a few additional assays not tested in the primary screen, some selected negative inactives, and several cases re-run in the concentration series for confirmatory purposes.

Chain of rat Gamma-HydroxyButyrate Receptor (GHB), Tspan17 (gene 306771) (Q4V8E0 whole entry, looked up): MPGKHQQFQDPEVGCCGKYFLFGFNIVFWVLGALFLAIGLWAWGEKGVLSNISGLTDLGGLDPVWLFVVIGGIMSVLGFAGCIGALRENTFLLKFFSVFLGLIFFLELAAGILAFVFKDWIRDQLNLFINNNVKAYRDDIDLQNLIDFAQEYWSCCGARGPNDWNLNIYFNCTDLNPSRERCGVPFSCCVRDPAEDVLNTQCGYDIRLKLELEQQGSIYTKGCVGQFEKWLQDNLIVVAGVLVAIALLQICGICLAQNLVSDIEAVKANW

Row | Compound | outcome | AC50
1 | COP(=S)(OC)Oc1nc(Cl)c(Cl)cc1Cl | inactive | 
2 | Cc1cc(Cl)ccc1OCC(=O)O |  | 25 µM (active)
3 | CCOC(=O)CC(SP(=S)(OC)OC)C(=O)OCC (centres undefined) | inactive | 
4 | CC(C1CC1)C(O)(Cn1cncn1)c1ccc(Cl)cc1 (centres undefined) | inactive | 
5 | CCOP(=O)(OCC)Oc1nc(Cl)c(Cl)cc1Cl | inactive | 
6 | CC(C)Oc1cccc(NC(=O)c2ccccc2C(F)(F)F)c1 | inactive | 
7 | CO[C@@H]1[C@H](OC(=O)NC(=O)CCl)CC[C@]2(CO2)[C@H]1[C@@]1(C)O[C@@H]1CC=C(C)C | inactive | 
8 | N#CSCSC#N |  | 19.5 µM (active)
9 | Clc1nc(Cl)nc(Nc2ccccc2Cl)n1 |  | 18.6 µM (active)
